This passage reports PBM binding z-score results from the supplement of paper PMC6555819.

This assay deals with VDR:RXRa (NR concentration 270 nM, RXRa partner concentration 90 nM). Description: PBM binding z-score (relative to random genomic background probes); higher = stronger binding; sequences stand for … in GC…GCGATTGACAGCGTAGAATGAAGG
Here is the method:
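Protein-binding microarray (Agilent 4x180K custom design, double-stranded 60-nt probes: 5' GC cap, 34-nt variable region, 24-nt constant primer region; full probe sequence given). Purified or IVT nuclear receptor:RXRα heterodimers (3:1 NR:RXRα, mostly 270:90 nM) or homodimers were incubated for 1 h in PBS with 2% milk and no ligand, then detected with Alexa488 antibodies. Fluorescence from o1-orientation probes (~5 replicates averaged) was converted to z-scores against 500 random hg19 background probes. Variable regions are seed direct-repeat (DR0–DR5) sites, all their single-nucleotide variants and half-site ablations.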
For the sequence ATATGTAGGTCATCGGGTCATTCAGTTTGCGCAT, the PBM binding z-score was determined as 6.28.

Regarding CCGAGTAGGTTACGAGGGCGCATTCAGTGCGAAT, the PBM binding z-score is 0.78.

The sequence CAAACTAGGTCACGAAAGGTCAAAGTTGAATGAC returned a PBM binding z-score of 6.81.

CCTAGCAGGCGAGGGTCACTCAAGCATTTCGCTT: the PBM binding z-score was 1.59.

In turn, ATCGAACGGTCGACGAGGTGAGTATACACCGTTT displayed a PBM binding z-score of 0.299.

Sequence CGAACTAGGTCACCAGGACAGTTAAGAGGTTGGA gave a PBM binding z-score of 2.11.

ATCGTAAGGTCGTGAGGTGAGTATACAGAAAGGC: the PBM binding z-score came out at 2.8.

Regarding CGTCTAAGGTCAAGGTCAGTGAAAGAGACTCGAA, the PBM binding z-score turned out to be 5.

For the sequence CGAACTAGGGCAAAGGACAGTGAAAGGCGACGTA, the PBM binding z-score was -0.612.

As for CGAACCAGGTCAAAGGACAGTGAAAGGCGACGTA, the PBM binding z-score came to 2.44.

Turning to CCTACTGGGCCAAGGTCATAGATCAGTCAAAGCA, the PBM binding z-score turned out to be 2.87.

With ATCGAAAGGTCGTGAAGTGAGTATACAGAAAGGC, the PBM binding z-score was 3.26.

In the case of CAAACTAGGTCACCGGAAGGTCATAGTCCGCATG, the PBM binding z-score turned out to be 5.66.

In turn, CTATGTACGTTAAGGGGGTCATTCAGTTTGAAAG gave a PBM binding z-score of 6.72.

For CAAACTAGGTCAAAGGTCAAAGTTGAGCCAACCA, the PBM binding z-score was determined as 6.85.

On to CGAACTTGGTCAAAGGACAGTGAAAGGCGACGTA, for which the PBM binding z-score was -0.101.

CGTCCAAGCTCAGCAGGTCAGTGAAAGCGACGTG returned a PBM binding z-score of -0.352.

CCGAGTAGGTTACCAGGGGGCATTCAGTGCGAAT came in with a PBM binding z-score of 4.94.

TGGCCTAGGTCATGGGCCAGTATACCACGCGAAC returned a PBM binding z-score of 1.62.

For the sequence CTATGTAGGTTAAGGGGGTCATGCAGTTTGAAAG, the PBM binding z-score was 7.13.

Consider AGTCAAAGTTGATCTAGGTAACGTAAGATATGCT, for which the PBM binding z-score stood at 0.0495.

Sequence ACTAGCAGGTCAAGGGTCACTCAAGATTAGTCCG showed a PBM binding z-score of 5.4.

ATCGAAAGGTCGACGAGGTGAGTATGCACCGTTT showed a PBM binding z-score of 5.27.

CGAACTAGGTCCTTGACAGGACAGTGAATAGTAA returned a PBM binding z-score of -0.351.

The sequence CAAACTAGGTCACGAAAGGTCAAAATCGAATGAC yielded a PBM binding z-score of 6.51.

TAGCCTAGGTCATGGGCCAGTTTACCACGCGAAC gave a PBM binding z-score of 2.61.

With ATATGTAGGTTATCGGGTCATTCATTTTGCGCAT, the PBM binding z-score came to 3.52.

ATCGAAAGGTCGACGAGGAGAGTATACACCGTTT gave a PBM binding z-score of 3.3.

CGTGCAAGGTCAGAGAGGTCAGTGAATGCCGAGT: the PBM binding z-score stood at 7.22.

Consider CGAACTAGGTGAAAGGACAGTGAAAGGCGACGTA, for which the PBM binding z-score is -0.353.

As for TCGAGTAGGTTACGGGGGCGTTCAGGGATGAAGA, the PBM binding z-score turned out to be 3.7.

The sequence CCAACTAGGTCACCAGGACAGTGAAGAGGTTGGA gave a PBM binding z-score of 1.99.

CGGACTAGGTCACCAGGACAGTGAAGAGGTTGGA registered a PBM binding z-score of 1.54.

Sequence ACTAGCAGGCCAAAGGTCACTCAAGATTAGTCCG displayed a PBM binding z-score of 4.05.

In turn, TCGATTAGGTTACGGGGGCATTCAGGGATGAAGA returned a PBM binding z-score of 4.31.

In turn, ATGTGTAGGTTACATCCGGGTCATTCAGGCTATG came in with a PBM binding z-score of 4.22.

The sequence TCTAGTTGGTCAAAGGCCACACACTCGAAATGCG had a PBM binding z-score of 1.04.

In the case of CCTACTGGGCCAAGGTCATTGACCAGTCAAAGCA, the PBM binding z-score turned out to be 3.38.

Sequence ATAAGTAGGTTAGGGTCATTCAGAAAGTAGGGAA showed a PBM binding z-score of 4.88.

The sequence CCTACTGGGCCATTCAGAGGTCATCGATCATATG came in with a PBM binding z-score of 4.05.
